Residual activity data for twelve compounds are collected here from ChEMBL document CHEMBL2218924, “A broad activity screen in support of a chemogenomic map for kinase signalling research and drug discovery” (Biochem J, 2013).

Assay [1] has as its target T1, Muscle, skeletal receptor tyrosine-protein kinase (Homo sapiens) (UniProt O15146).
T1 sequence (whole entry): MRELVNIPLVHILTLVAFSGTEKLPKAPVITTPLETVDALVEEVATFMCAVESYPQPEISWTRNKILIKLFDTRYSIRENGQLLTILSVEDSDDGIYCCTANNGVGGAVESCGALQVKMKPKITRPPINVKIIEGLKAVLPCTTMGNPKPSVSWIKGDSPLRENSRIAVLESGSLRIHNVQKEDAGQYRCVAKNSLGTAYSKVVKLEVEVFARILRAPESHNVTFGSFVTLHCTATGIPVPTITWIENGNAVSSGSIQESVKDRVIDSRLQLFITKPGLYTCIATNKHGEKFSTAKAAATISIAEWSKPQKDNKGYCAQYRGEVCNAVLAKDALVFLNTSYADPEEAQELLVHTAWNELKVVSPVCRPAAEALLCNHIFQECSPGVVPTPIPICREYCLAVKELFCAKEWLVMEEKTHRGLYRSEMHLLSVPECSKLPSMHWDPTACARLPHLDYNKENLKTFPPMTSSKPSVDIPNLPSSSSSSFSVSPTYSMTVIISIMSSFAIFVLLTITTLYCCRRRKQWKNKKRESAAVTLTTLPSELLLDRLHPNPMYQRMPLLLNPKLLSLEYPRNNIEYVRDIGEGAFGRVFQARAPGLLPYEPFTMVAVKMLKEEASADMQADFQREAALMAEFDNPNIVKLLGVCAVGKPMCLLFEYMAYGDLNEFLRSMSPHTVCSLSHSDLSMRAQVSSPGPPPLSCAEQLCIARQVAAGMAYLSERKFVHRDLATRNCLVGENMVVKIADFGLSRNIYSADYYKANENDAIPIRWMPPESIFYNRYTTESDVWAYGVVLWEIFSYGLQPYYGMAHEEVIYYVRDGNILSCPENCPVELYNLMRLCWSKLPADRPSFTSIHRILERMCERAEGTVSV
Conditions: at 1 µM.

The target of assay [2] is T1, Muscle, skeletal receptor tyrosine-protein kinase (Homo sapiens). To be noted: at 10 µM.
Assay [3] deals with T2, Serine/threonine-protein kinase Nek11 (Homo sapiens) (UniProt Q8NG66).
T2 sequence (whole entry): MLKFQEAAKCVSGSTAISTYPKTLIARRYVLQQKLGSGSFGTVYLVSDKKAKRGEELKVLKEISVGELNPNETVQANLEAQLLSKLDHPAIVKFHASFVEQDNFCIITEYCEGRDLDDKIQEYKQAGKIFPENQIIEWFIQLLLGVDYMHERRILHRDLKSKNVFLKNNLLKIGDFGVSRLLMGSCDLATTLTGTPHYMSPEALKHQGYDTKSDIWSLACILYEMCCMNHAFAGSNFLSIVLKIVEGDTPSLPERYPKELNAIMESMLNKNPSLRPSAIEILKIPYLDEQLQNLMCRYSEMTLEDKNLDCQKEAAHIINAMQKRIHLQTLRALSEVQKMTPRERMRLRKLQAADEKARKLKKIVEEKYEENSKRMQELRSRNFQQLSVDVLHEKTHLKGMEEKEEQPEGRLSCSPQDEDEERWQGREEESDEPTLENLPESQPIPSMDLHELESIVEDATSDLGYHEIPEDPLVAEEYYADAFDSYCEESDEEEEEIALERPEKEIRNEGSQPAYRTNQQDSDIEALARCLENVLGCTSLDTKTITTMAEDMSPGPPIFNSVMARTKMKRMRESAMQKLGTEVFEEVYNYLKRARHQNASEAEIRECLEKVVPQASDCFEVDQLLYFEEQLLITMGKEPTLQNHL
To be noted: at 1 µM.

Assay [4] concerns the target T2, Serine/threonine-protein kinase Nek11 (Homo sapiens). Conditions: at 10 µM.
Assay [5] addresses T3, Serine/threonine-protein kinase Nek2 (Homo sapiens) (UniProt P51955).
T3 sequence (whole entry): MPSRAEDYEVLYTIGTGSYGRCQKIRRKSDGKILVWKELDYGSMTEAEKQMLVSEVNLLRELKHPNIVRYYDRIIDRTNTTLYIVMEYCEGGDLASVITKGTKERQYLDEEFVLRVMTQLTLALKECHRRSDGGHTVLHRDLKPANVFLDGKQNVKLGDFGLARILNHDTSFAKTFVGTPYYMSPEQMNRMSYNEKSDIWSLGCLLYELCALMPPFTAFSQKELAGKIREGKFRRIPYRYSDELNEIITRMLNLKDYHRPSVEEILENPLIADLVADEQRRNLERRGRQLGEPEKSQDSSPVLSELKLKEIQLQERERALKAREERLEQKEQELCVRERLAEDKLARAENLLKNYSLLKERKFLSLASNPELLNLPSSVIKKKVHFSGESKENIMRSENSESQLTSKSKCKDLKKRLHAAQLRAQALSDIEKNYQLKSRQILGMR
Conditions: at 1 µM.

The target in assay [6] is T3, Serine/threonine-protein kinase Nek2 (Homo sapiens). To be noted: at 10 µM.
Assay [7] deals with T4, Serine/threonine-protein kinase Nek3 (Homo sapiens) (UniProt P51956).
T4 sequence (whole entry): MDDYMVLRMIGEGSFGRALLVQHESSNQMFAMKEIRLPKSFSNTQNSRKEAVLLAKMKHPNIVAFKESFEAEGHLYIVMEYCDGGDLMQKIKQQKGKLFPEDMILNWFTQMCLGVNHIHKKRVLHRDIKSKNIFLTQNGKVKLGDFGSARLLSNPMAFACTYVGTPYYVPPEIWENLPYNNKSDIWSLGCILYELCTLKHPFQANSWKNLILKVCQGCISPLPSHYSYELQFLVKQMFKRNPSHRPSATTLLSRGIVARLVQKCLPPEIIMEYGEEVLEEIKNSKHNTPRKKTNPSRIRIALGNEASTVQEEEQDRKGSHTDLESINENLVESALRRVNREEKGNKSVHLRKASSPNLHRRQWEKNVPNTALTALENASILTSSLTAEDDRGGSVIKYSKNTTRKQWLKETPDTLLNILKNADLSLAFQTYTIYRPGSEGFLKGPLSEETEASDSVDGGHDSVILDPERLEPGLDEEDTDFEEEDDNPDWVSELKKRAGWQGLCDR
To be noted: at 1 µM.

Assay [8] addresses T4, Serine/threonine-protein kinase Nek3 (Homo sapiens). To be noted: at 10 µM.
Assay [9] concerns the target Serine/threonine-protein kinase tousled-like 2 (Homo sapiens) (UniProt Q86UE8). To be noted: at 1 µM.
Assay [10] has the same target. Conditions: at 10 µM.

Chain of Serine/threonine-protein kinase tousled-like 2 (Homo sapiens) (Q86UE8 whole entry, looked up): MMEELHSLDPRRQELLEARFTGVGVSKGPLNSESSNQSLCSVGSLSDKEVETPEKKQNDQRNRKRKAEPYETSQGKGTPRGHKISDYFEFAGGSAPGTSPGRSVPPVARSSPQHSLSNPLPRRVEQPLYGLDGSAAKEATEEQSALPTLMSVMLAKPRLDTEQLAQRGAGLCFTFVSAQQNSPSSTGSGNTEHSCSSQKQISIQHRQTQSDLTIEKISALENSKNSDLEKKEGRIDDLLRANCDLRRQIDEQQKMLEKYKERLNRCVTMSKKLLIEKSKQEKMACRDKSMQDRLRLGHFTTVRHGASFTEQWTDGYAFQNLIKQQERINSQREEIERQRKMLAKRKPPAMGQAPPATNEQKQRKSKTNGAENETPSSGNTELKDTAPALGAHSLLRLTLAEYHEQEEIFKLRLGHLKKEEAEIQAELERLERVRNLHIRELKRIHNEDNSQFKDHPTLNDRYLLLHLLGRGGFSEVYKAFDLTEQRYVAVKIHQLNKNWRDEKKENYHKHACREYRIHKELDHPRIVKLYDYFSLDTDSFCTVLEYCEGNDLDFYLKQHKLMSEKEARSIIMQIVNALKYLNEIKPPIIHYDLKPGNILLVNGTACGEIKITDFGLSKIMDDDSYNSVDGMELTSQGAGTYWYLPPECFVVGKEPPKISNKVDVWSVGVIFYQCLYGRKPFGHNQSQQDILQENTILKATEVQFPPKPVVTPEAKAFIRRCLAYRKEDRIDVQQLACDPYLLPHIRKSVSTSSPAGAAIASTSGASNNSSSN

`O=C(c1cc2cc(O)ccc2[nH]1)c1cc2cc(O)ccc2[nH]1`: the residual activity was determined as 43% in [1]; 4% in assay [2]; 54% in assay [3]; 38% in [4]; 77% in assay [5]; 73% in assay [6]. The residual activity is 111% in [7], 72% in assay [8], 81% in assay [9] and 32% in assay [10].

For the compound `O=S(=O)(NCCNC/C=C/c1ccc(Br)cc1)c1cccc2cnccc12`, the residual activity was found to be 81% in [1], 76% in assay [2], 69% in assay [3] and 69% in assay [4].

Take `NCCNc1ncc(C(N)=O)c(Nc2cccc(C(F)(F)F)c2)n1`: the residual activity in [1] was 107%; in assay [2], 75%; in [3], 71%; in [4] it was 80%; in assay [7] it was 106%; in assay [8], 78%.

Consider `Cn1c2ccccc2c2c3c(c4c5ccccc5n(CCC#N)c4c21)CNC3=O`, for which the residual activity was 32% in assay [1]; 37% in assay [2]; 49% in assay [3]; 60% in assay [4]; 76% in assay [5]; 82% in assay [6]. Also, the residual activity in assay [7] came to 100%.

Take `O=C(CCCc1ccc(-c2ccccc2F)cc1)Nc1ccc(O)cc1`: the residual activity in assay [1] is 96%; in assay [2] it was 84%; in [3], 67%; in [4], 60%; in assay [6], 106%; in [7] it was 89%. The residual activity in [8] worked out at 103%; in assay [9], 103%; in assay [10] it was 95%.

Turning to `NC(=O)Nc1sc(-c2ccc(F)cc2)cc1C(N)=O`, the residual activity in assay [1] stood at 62%; in assay [2] it was 15%; in assay [3], 25%; in assay [4], 5%; in [5], 87%; in assay [6], 58%. Also, the residual activity in [7] worked out at 69%; in [8], 48%; in assay [9], 72%; in [10], 27%.

Turning to `Cn1sc(=O)n(Cc2ccccc2)c1=O`, the residual activity came to 73% in assay [1]; 86% in assay [2]; 43% in assay [3]; 62% in assay [4]; 95% in [5]; 87% in assay [6]. Also, the residual activity in assay [7] turned out to be 83%; in [8], 97%; in assay [9] it was 84%; in assay [10] it was 80%.

Turning to `O=C(NC(NC(=S)Nc1ccc(F)c([N+](=O)[O-])c1)C(Cl)(Cl)Cl)C(c1ccccc1)c1ccccc1` (configuration not stated), the residual activity came to 85% in assay [1]; 98% in assay [2]; 86% in [3]; 49% in assay [4]; 90% in assay [5]; 88% in assay [6]. Besides, the residual activity in assay [7] was found to be 94%; in assay [8], 89%; in assay [9], 99%; in assay [10], 94%.

For the compound `O=C(O)/C=C/c1cc(Br)c(Br)c(Br)c1Br`, the residual activity in assay [1] was 106%; in assay [2] it was 98%; in [3], 85%; in assay [4], 54%; in [7], 81%; in assay [8], 108%. The residual activity in assay [9] was found to be 101%; in assay [10], 93%.

Turning to `O=C1C(Cl)=C(N2C(=O)CCC2=O)C(=O)c2ccccc21`, the residual activity in assay [1] was 76%; in assay [2], 84%; in assay [3], 41%; in [4] it was 33%; in assay [5], 93%; in [6] it was 89%. Further, the residual activity is 74% in assay [7], 87% in [8], 94% in assay [9] and 95% in [10].

Take `O=c1cc(N2CCNCC2)oc2c(-c3ccccc3)cccc12`: the residual activity stood at 92% in [1]; 78% in assay [2]; 104% in assay [3]; 105% in assay [4]; 84% in assay [5]; 92% in assay [6]. Further, the figures for the residual activity in assay [7], in assay [8] and in assay [10] were 101%, 76% and 91%, respectively.

Consider `COc1cc2nccc(Oc3ccc(NC(=S)NC(=O)c4ccccc4C)cc3)c2cc1OC`, for which the residual activity is 81% in assay [1]; 56% in assay [2]; 99% in assay [3]; 87% in assay [4]; 78% in assay [5]; 82% in [6]. Further, the residual activity in [8] came to 60%; in [9], 101%; in assay [10], 85%.
